Here are results for 20 compounds from ChEMBL document CHEMBL2218924, “A broad activity screen in support of a chemogenomic map for kinase signalling research and drug discovery” (Biochem J, 2013).

Assay [1] has as its target Tyrosine-protein kinase Lck (Homo sapiens) (UniProt P06239). The note with it: at 10 µM.
The target is the same in assay [2]. The note with it: at 1 µM.
Assay [3] shares this target. The note with it: at 10 µM. The source holds these as a separate data set.
For assay [4], the target named is Tyrosine-protein kinase Lyn (Homo sapiens) (UniProt P07948). The settings on record: at 1 µM.
Chain of Tyrosine-protein kinase Lyn (Homo sapiens) (P07948 2-512 limits assumed): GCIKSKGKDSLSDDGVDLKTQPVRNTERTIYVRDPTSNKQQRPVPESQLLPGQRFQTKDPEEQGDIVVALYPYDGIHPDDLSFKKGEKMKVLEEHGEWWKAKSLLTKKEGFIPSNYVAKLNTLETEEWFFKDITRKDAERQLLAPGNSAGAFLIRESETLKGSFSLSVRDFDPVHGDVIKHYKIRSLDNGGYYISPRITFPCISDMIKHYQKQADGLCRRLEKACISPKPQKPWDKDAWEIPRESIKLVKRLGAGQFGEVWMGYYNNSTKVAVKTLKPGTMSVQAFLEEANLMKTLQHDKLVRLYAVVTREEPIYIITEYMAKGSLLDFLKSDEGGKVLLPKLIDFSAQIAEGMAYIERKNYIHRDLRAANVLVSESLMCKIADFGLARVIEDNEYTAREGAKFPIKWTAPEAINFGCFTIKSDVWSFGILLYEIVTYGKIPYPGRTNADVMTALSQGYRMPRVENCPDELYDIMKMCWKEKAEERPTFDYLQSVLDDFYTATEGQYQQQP
For assay [5] the target is unchanged. The settings on record: at 10 µM.
The target in assay [6] is Mitogen-activated protein kinase 3 (Homo sapiens) (UniProt P27361). The note with it: at 1 µM.
Chain of Mitogen-activated protein kinase 3 (Homo sapiens) (P27361 whole entry): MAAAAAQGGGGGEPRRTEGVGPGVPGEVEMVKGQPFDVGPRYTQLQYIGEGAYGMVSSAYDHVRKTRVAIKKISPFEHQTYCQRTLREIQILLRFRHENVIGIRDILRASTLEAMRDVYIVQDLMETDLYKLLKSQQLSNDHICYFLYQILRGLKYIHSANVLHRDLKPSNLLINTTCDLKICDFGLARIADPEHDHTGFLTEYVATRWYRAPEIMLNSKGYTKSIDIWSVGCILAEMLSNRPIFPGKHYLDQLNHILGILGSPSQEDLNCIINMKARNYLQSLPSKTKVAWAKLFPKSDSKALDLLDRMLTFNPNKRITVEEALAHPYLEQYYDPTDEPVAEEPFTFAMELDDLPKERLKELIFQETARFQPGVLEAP
For assay [7] the target is unchanged. The note with it: at 10 µM.
Assay [8] addresses Mitogen-activated protein kinase 1 (Homo sapiens) (UniProt P28482). The settings on record: at 1 µM.
The target is the same in assay [9]. The note with it: at 10 µM.
Assay [10] concerns the target MAP kinase-activated protein kinase 2 (Homo sapiens) (UniProt P49137). The settings on record: at 1 µM.

Chain of Mitogen-activated protein kinase 1 (Homo sapiens) (P28482 whole entry): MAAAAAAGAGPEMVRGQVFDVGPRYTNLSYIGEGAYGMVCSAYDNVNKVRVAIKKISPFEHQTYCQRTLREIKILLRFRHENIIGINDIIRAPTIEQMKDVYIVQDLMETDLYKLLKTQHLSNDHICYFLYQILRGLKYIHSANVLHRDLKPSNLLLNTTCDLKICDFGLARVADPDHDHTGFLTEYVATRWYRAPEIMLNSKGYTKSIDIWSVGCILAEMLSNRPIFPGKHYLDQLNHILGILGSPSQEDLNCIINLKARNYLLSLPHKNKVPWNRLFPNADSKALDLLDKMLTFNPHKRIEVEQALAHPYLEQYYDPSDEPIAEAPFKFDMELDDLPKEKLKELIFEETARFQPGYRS
Chain of MAP kinase-activated protein kinase 2 (Homo sapiens) (P49137 whole entry, looked up): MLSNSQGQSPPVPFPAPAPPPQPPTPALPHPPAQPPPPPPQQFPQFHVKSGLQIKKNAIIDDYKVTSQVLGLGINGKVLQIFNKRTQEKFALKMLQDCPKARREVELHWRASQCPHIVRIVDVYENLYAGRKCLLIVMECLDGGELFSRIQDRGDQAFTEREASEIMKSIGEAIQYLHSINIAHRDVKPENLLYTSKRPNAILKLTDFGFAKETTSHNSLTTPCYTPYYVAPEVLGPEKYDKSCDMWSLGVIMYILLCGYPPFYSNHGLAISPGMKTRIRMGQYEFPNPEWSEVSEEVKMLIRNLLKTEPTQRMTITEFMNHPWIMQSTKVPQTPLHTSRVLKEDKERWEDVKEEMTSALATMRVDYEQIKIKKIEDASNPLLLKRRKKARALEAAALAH
Chain of Tyrosine-protein kinase Lck (Homo sapiens) (P06239 2-509 limits assumed): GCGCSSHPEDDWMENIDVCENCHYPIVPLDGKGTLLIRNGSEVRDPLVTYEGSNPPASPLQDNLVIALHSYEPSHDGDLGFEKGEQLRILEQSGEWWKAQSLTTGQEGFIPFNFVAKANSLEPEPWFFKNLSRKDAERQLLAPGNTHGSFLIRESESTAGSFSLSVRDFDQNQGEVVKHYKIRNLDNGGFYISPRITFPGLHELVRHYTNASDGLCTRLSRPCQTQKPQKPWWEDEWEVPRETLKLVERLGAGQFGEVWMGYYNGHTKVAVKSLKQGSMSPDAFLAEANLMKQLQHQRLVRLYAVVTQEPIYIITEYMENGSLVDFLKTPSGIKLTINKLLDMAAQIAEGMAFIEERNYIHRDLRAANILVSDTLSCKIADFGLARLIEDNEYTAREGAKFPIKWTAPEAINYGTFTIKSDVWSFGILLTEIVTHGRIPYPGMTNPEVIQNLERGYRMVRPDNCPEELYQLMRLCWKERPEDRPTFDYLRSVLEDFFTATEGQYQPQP

Regarding `O=C1Nc2cc(Br)ccc2/C1=C1/Nc2ccccc2/C1=N\O`, the residual activity was found to be 10% in assay [1]; 1% in assay [2]; 19% in assay [3]; 4% in [4]; 1% in [5]; 102% in assay [6]. Moreover, the residual activity in assay [7] is 80%; in [8], 108%; in assay [9], 106%; in [10] it was 96%.
On to `O=C1NC(=O)/C(=C/c2ccc3c(c2)OC(F)(F)O3)S1`, for which the residual activity was determined as 128% in assay [1]; 87% in assay [2]; 91% in assay [3]; 100% in [4]; 65% in assay [5]; 90% in assay [6]. The residual activity in assay [7] is 77%; in assay [8], 104%; in [9], 107%; in assay [10], 93%.
Take `CCOc1cc2ncnc(Nc3cccc(Br)c3)c2cc1OCC`: the residual activity turned out to be 4% in assay [1]; 26% in assay [2]; 8% in assay [3]; 3% in assay [4]; 1% in [5]; 90% in assay [6]. Besides, the residual activity in assay [7] came out at 55%; in assay [8] it was 106%; in [9], 77%; in [10] it was 73%.
On to `COc1ccc(CNc2nc(N(CCO)CCO)nc3c2ncn3C(C)C)cc1`, for which the residual activity is 77% in assay [1]; 104% in assay [2]; 79% in assay [3]; 74% in [4]; 78% in [5]; 91% in assay [6]. Also, the residual activity is 87% in [7], 123% in [8], 87% in assay [9] and 96% in assay [10].
For the compound `O=C1c2ccccc2-[n+]2ccc3c([nH]c4ccccc43)c21`, the residual activity in [1] came to 69%; in assay [2], 81%; in assay [3], 74%; in assay [4], 88%; in assay [5], 65%; in assay [6], 85%. For the same compound, the residual activity in assay [7] is 94%; in assay [8] it was 107%; in [9], 108%; in [10], 81%.
Regarding `O=C1NC(=O)c2c1c1c3ccccc3[nH]c1c1[nH]c3cc(Br)ccc3c21`, the residual activity was 62% in assay [1]; 95% in assay [2]; 95% in assay [3]; 72% in [4]; 69% in assay [5]; 103% in [6]. In addition, the residual activity turned out to be 104% in assay [7], 111% in [8], 99% in [9] and 98% in assay [10].
As for `O=Nc1c(-c2c(O)[nH]c3ccccc23)[nH]c2ccccc12`, the residual activity in assay [1] was 6%; in assay [2] it was 22%; in [3], 17%; in assay [4] it was 8%; in assay [5], 2%; in assay [6] it was 114%. The residual activity in assay [7] was determined as 101%; in assay [8], 104%; in assay [9], 103%; in assay [10], 101%.
`CC[n+]1c(/C=C/N(C)c2ccccc2)n(-c2ccccc2)c2ccc(-c3nc4ccccc4s3)cc21`: the residual activity was determined as 322% in assay [1]; 92% in [2]; 65% in [3]; 73% in assay [4]; 73% in assay [5]; 111% in [6]. Besides, the residual activity in [7] was found to be 96%; in assay [8] it was 105%; in [9], 100%; in [10], 95%.
In the case of `COc1cc2ncc(-c3ccccc3)nc2cc1OC`, the residual activity in [1] turned out to be 75%; in assay [2] it was 86%; in assay [3] it was 80%; in assay [4], 67%; in assay [5], 58%; in assay [6], 89%. Moreover, the residual activity in assay [7] is 81%.
On to `Oc1n[nH]c2nnc(-c3c(-c4ccccc4)nn4ccccc34)cc12`, for which the residual activity turned out to be 82% in assay [1]; 90% in [2]; 71% in assay [3]; 71% in assay [4]; 68% in assay [5]; 92% in assay [6]. In addition, the residual activity was determined as 93% in assay [7], 101% in assay [8], 105% in [9] and 82% in assay [10].
On to `CO[C@H]1[C@@H](OC)C[C@H](C)[C@@H](OC)C2=CC(=O)C=C(NC(=O)/C(C)=C/C=C/[C@H](OC)[C@@H](OC(N)=O)/C(C)=C/[C@@H]1C)C2=O`, for which the residual activity worked out at 86% in [1]; 93% in [2]; 85% in assay [3]; 85% in [4]; 57% in assay [5]; 88% in assay [6]. The residual activity was found to be 89% in assay [7], 105% in assay [8], 97% in assay [9] and 101% in assay [10].
In the case of `NC(=O)c1ccc2[nH]c(-c3ccc(Oc4ccc(Cl)cc4)cc3)nc2c1`, the residual activity was determined as 72% in assay [1]; 105% in assay [2]; 102% in assay [3]; 91% in assay [4]; 88% in assay [5]; 99% in assay [6]. Moreover, the residual activity came to 99% in assay [7], 102% in assay [8], 99% in assay [9] and 103% in [10].
As for `COc1cc2ncnc(Nc3ccc(Oc4ccccc4)cc3)c2cc1OC`, the residual activity in assay [1] is -1%; in assay [2], -2%; in assay [3], 0%; in assay [4], 1%; in assay [5] it was 1%; in [6], 83%. Further, the residual activity in [7] came out at 113%; in assay [8] it was 96%; in assay [9] it was 94%; in [10], 95%.
Take `O=c1cc(-c2cccc3c2Sc2ccccc2S3)oc(N2CCOCC2)c1`: the residual activity in [1] worked out at 94%; in [2], 112%; in [3], 102%; in assay [4], 92%; in assay [5], 86%; in assay [6] it was 110%. Moreover, the residual activity in [7] was 125%; in assay [8], 107%; in assay [9], 100%; in assay [10], 100%.
`Nc1ccc2ncnc(NCCc3ccc(Oc4ccccc4)cc3)c2c1`: the residual activity turned out to be 45% in assay [1]; 83% in [2]; 20% in assay [3]; 24% in assay [4]; 11% in assay [5]; 122% in assay [6]. Also, the residual activity amounted to 74% in assay [7], 104% in assay [8], 86% in [9] and 70% in assay [10].
In the case of `Ic1cccc(CSc2nnc(-c3ccncc3)o2)c1`, the residual activity was determined as 66% in assay [1]; 82% in assay [2]; 87% in assay [3]; 63% in assay [4]; 47% in assay [5]; 82% in [6]. Besides, the residual activity in [7] is 82%; in assay [8], 111%; in [9], 83%; in assay [10] it was 77%.
On to `COc1ccc(S(=O)(=O)N(CCO)c2ccccc2CN(C)C/C=C/c2ccc(Cl)cc2)cc1`, for which the residual activity was determined as 51% in [1]; 105% in [2]; 43% in assay [3]; 97% in [4]; 65% in assay [5]; 82% in assay [6]. Also, the residual activity in assay [7] is 70%; in [8], 111%; in assay [9], 103%; in assay [10] it was 78%.
In the case of `CN(C)c1ccc(/C=C2\C(=O)Nc3ccccc32)cc1`, the residual activity in [1] came to 55%; in [2], 83%; in [3] it was 71%; in assay [4], 86%; in assay [5] it was 63%; in assay [6], 91%. In addition, the residual activity was 69% in assay [7], 107% in assay [8], 100% in assay [9] and 121% in assay [10].
Consider `Cc1cc2ncc(-c3ccccc3)nc2cc1C`, for which the residual activity was 97% in assay [1]; 91% in assay [2]; 101% in [3]; 74% in [4]; 75% in assay [5]; 87% in assay [6]. Further, the residual activity in assay [7] amounted to 86%; in [8], 100%; in assay [9], 100%.
In the case of `Nc1nc(Nc2ccc(S(N)(=O)=O)cc2)nn1C(=S)Nc1c(F)cccc1F`, the residual activity in assay [1] is 16%; in [2], 8%; in assay [3], 18%; in [4], 6%; in [5], 1%; in assay [6], 29%. In addition, the residual activity in [7] amounted to 3%; in assay [8], 49%; in assay [9], 3%; in assay [10], 44%.
